# High-throughput results deposited in PubChem BioAssay by National Center for Advancing Translational Sciences (NCATS).
# GLP1R inv ag = acts as inverse agonist at human GLP-1 receptor | P43220 | HEK293 GLP-1R CRE-luciferase, luminescence, 24 h; GLP-1R form is constitutively active | Potency, µM (doses to about 38.3 µM), for inactives: at the highest dose activity change, negative = inhibition, usual class: inhibitors | hit rate 1.6% among 410,000; further: on the % scale 0 is the no-effect control and ±100 the full control effect; nearly all actives have a fitted effect of over 55% in size
# Target sequence (P43220 whole entry, looked up): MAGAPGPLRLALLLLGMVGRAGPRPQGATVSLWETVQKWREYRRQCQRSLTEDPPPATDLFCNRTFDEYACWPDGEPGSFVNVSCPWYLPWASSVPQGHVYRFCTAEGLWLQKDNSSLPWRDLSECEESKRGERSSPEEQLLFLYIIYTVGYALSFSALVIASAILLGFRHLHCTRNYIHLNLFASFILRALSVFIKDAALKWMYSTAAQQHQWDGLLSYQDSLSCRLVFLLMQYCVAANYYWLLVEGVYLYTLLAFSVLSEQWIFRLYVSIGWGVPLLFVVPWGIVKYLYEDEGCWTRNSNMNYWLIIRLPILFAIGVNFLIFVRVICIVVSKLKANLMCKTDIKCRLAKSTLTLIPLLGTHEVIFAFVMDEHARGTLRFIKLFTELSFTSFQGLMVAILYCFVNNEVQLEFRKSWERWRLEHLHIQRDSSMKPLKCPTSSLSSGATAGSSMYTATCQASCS
#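 Inverse agonism was detected as reduced cAMP-driven luciferase luminescence after 24 h compound treatment. The cells were HEK293 clones expressing constitutively active human GLP-1R with the reporter. Reporter-only and GPR119 cell lines served as counterscreen controls.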
# HepG2 viability = HepG2 cytotoxicity, counter-screen for TGF-b inhibitors. HepG2 CAGA-GFP viability, ATP luminescence, 18 h. Potency, µM (doses to about 46.1 µM), for the others: at the top dose activity change, negative = cytotoxicity, usual class: cytotoxic. hit rate 0.76% among 410,000. AID 588856
#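 HepG2 CAGA-GFP cells (1000/well, DMEM with 1% FBS) received compound, then TGF-beta at 500 pg/mL final, and were incubated 18 hours at 37 degrees C. Viability was read by CellTiter-Glo luminescence. Media-only wells were set as complete cell-killing and DMSO as no toxicity.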
# GLP1R ag = GLP-1 receptor (human) agonism; Potency, µM (doses to about 45.6 µM), inactives show at the top dose activation, actives largely listed as activators; hit rate 0.007% among 380,000; HEK293 GLP-1R CRE-luciferase, luminescence, 4-6 h; cells express a hypersensitive GLP-1R form; further: % of control where 0% means no effect
# S2 tox = viability counter-screen for ATXN expression inhibitors | hit rate 0.49% among 400,000 | S2 cells (HEK-293 line with an ATXN2-luciferase reporter) viability, CellTiter-Fluor protease fluorescence, 24 h | Potency, µM (titrated, usually from 56.7 µM), usual class: cytotoxic; further: nearly all actives have a fitted effect of over 40% in size
# TGFb SMAD3 inh = inhibitors of TGF-b signaling; Potency, µM (top dose mostly 46.1 µM), without a hit: at the top dose activity, negative = inhibition, most hits filed as inhibitors; HepG2 CAGA-GFP TGF-b/SMAD3 reporter, GFP fluorescence, 18 h; TGF-beta stimulated, 500 pg/mL final; AID 588855; hit rate 1.2% among 410,000; further: on the % scale 0 is the no-effect control and ±100 the full control effect; nearly all actives have a fitted effect of over 65% in size
#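 HEPG2 CAGA-GFP reporter cells (1000/well, DMEM with 1% FBS) received compounds, then recombinant TGF-beta at 500 pg/mL final for 18 hours at 37 degrees C. Per-cell GFP summed per well was normalised to unstimulated and stimulated DMSO controls before curve fitting.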
# ATXN2 expr inh = ATXN2 expression inhibition; AID 1745845; hit rate 0.72% among 360,000; Potency, µM (top dose mostly 57 µM), for inactives: at the highest dose activity change, negative = inhibition, usual class: inhibitors; HEK-293 ATXN2-luciferase reporter, luminescence, 24 h; further: on the % scale 0 is the no-effect control and ±100 the full control effect; nearly all actives have a fitted effect of over 55% in size
#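 qHTS (up to 57 uM final) was run with 24 h compound exposure of reporter cells at 37 °C. Each well was multiplexed: SteadyGlo luminescence measured ATXN2-luciferase expression after a fluorogenic Gly-Phe-AFC viability readout (25 uM final).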
# * = called active by the depositor; i = inactive; u = inconclusive; x = no result given; ! = repeats disagree; [ ] = dose if it differs, or a comment. Only some compounds are listed: those with a hit (about 3.7% of all), similar ones and a draw of the others. The call rests on the fitted dose curve; in most records, active means well fitted curve in the direction sought with a large enough effect; inconclusive means small, poorly fitted or top-dose-only effect, or another doubt; inactive means no such curve, though single readings can be large; an effect the other way counts as inactive or inconclusive. Potency means the concentration at half of the fitted maximal effect.
SMILES,GLP1R inv ag,HepG2 viability,GLP1R ag,S2 tox,TGFb SMAD3 inh,ATXN2 expr inh
COc1ccccc1CNS(=O)(=O)c1cc(C(=O)Nc2cccc(C(F)(F)F)c2)ccc1F,u,-17.7%,x,x,11.2µM*,x
Cc1c(NS(=O)(=O)c2ccccc2)cc(Cl)c(O)c1C,-8.7%,9.7%,-0.4%,i,-1.0%,-4.5%
CCCCCCCn1ccc(=N)cc1,u,1.7%,-9.5%,i,u,u
CN(C)CCNc1ncnc2c1cnn2-c1cccc(Cl)c1,u,-32.9%,x,i,u,-19.5%
COc1ccc(NC(=O)c2cc(S(=O)(=O)N3CCCCCC3)cn2C)cc1Cl,-4.5%,-18.1%,0.6%,i,-2.4%,2.3%
CCCCn1c(CNC(=O)C23CC4CC(CC(C4)C2)C3)nnc1SC(C)CC (stereo not drawn),3.55µM*,-6.2%,2.4%,i,u,1.4%
CCN1CCCC1CNCC(O)COc1ccc(C(C)(C)C)cc1C (stereo not drawn),5.01µM*,-1.2%,-0.5%,i,-2.6%,1.7%
COc1ccc(C(=O)Nc2ccc3nc4c(c(Nc5ccc(OC)c(OC)c5)c3c2)CCCC4)c(OC)c1,11.6%,-87.7%,0.3%,28.2µM*,u,u
CNC[C@@H](CC1CCCCC1)NC[C@H](CC(C)C)NCCc1cccc(C(F)(F)F)c1,u,10µM*,-16.8%,x,u,14.1µM*
O=C(O)CCn1cc(/C=C2/NC(=S)N(c3ccccc3)C2=O)c(-c2ccccc2)n1,-5.4%,-2.3%,2.3%,i,-28.8%,-0.9%
Cc1ccc(NC(=O)c2ccc(Cl)c(NC(=O)c3cccs3)c2)cc1,10µM*,-31.0%,17.4%,u,u,7.6%
COc1ccc(N2CCN(c3oc(COc4ccc(Cl)cc4)nc3C#N)CC2)cc1,u,-1.5%,-5.8%,u,22.9%,-3.7%
CCN(CC)C(=O)C1CCCc2c1[nH]c1ccc(Cl)cc21 (stereo not drawn),4.47µM*,-12.1%,-7.2%,i,u,14.0%
COc1ccc([N+](=O)[O-])c(S(=O)(=O)c2ccccc2)n1,u,14.1µM*,-4.9%,x,3.16µM*,11.9µM*
NC(Cc1cnc[nH]1)c1csc(Nc2ccc(C(F)(F)F)cn2)n1 (stereo not drawn),-7.6%,-22.3%,-7.4%,i,19.7%,-0.9%
CCNC(=O)N1CCN(CCCC(c2ccc(F)cc2)c2ccc(F)cc2)CC1,u,-32.7%,-0.1%,u,-10.8%,u
CC(C)(C)n1ncc2c(=O)n(Cc3cccc(C(F)(F)F)c3Cl)cnc21,x,6.0%,x,x,-1.4%,x
COc1ccc(-c2nc3ccc(C)cn3c2CC(C)(C)C)cc1OC,u,-51.6%,-1.5%,x,u,28.2µM*
Oc1ccc(Br)cc1CNc1cnc2ccccc2c1,11.2µM*,12.6µM*,-5.4%,i,u,x
CCCNC(=O)c1nn2c(C(F)(F)F)cc(-c3ccccc3)nc2c1Cl,-10.0%,-13.1%,-1.2%,u,0.3%,-0.7%
S=C(NCCCc1cnc[nH]1)NCCCN(Cc1ccc(Cl)cc1)c1ccc(-c2ccccc2)cn1,x,-82.3%,x,x,u,x
CS(=O)(=O)c1ccc(C(=O)OCC(=O)N2CCCC2)cc1[N+](=O)[O-],x,-101.9%,x,x,11.2µM*,x
COc1cccc(NC(=S)N/N=C2\CC(C)(C)Oc3ccc(O)cc32)c1,7.08µM*,-72.4%,3.0%,u,1.0%,x
Cc1ccccc1C(=O)N1CCc2c(cnc(C)c2CNC(=O)c2ccc3c(c2)OCO3)C1,x,x,x,i,x,x
CC(CN1CCNCC1)(NS(=O)(=O)c1ccccc1)c1ccccc1 (stereo not drawn),3.55µM*,-37.9%,-5.7%,i,-6.5%,-18.7%
SMILES,GLP1R inv ag,HepG2 viability,GLP1R ag,S2 tox,TGFb SMAD3 inh,ATXN2 expr inh
CO[C@H]1[C@H](NC(=O)c2ccsc2)c2ccccc2C12CCN(Cc1cnn(C)c1C)CC2,x,x,x,i,x,x
COc1cccc(/C=C2\SC(=S)N(CCCC(=O)N3CCCC3)C2=O)c1,5.01µM*,-7.2%,-4.6%,u,-13.4%,-23.0%
Cc1cc(CN2CCCC(CO)(Cc3cccc(Cl)c3)C2)n[nH]1 (stereo not drawn),u,-15.5%,6.1%,i,-6.7%,-14.0%
NS(=O)(=O)c1ccc(CNC(=O)C2(c3ccc(Cl)cc3)CC2)cc1,11.7%[7.66 µM],58.1%,2.0%,i,-8.3%,-8.1%
CN1CCN(c2ccc(Cl)cc2NC(=O)c2ccc(=O)n(C)n2)CC1,10µM*,-0.6%,-2.9%,i,u,-20.1%
CCN(CC(O)COCc1ccc(Cl)cc1)C1CCCCC1 (stereo not drawn),-39.6%,0.0%,0.2%,i,0.0%,20.6%
O=C(NC(=S)Nc1ccccc1N1CCCCC1)c1ccco1,u,-42.3%,21.4%,i,11.2µM*,19.1%
Cc1ccccc1CNC(=O)C1CCN(c2nnc(-n3c(C)ccc3C)s2)CC1,-0.1%,-46.7%,x,x,x,x
Cc1cccc(-c2nc(Nc3ccc(N4CCOCC4)cc3)c3ccccc3n2)c1,u,0.3%,-15.2%,u,0.0%,3.2%
Cc1ccc(/C=C/C(=O)N2CCN(c3ncccn3)CC2)o1,34.1%,-26.6%,-2.3%,u,10µM*,-0.3%
O=C(NCc1ccccn1)c1cnn(-c2ncc3c(n2)-c2ccccc2CC3)c1C1CC1,x,x,x,i,x,x
CC(=O)Oc1ccc(N(C(C)=O)S(=O)(=O)c2ccc(C)cc2)c2ccccc12,5.4%,-36.4%,1.7%,u,-29.7%,26.7µM*
COC(=O)C1C(=O)C2=C(CC1C)NC(C)=C(C(=O)OC1CCCCC1)C2c1ccc(N(C)C)cc1 (stereo not drawn),10µM*,3.3%,0.3%,u,-10.0%,-10.0%
Cc1ccc(C)c(N2CCN(C(=O)Cn3c(-c4cccs4)cc4ccccc43)CC2)c1,u,-13.7%,x,i,u,2.2%
COc1ccc(-c2cccc(NS(=O)(=O)c3cc(C)c(Cl)cc3C)c2)nn1,-26.9%,11.2µM*,x,i,u,-22.0%
COc1ccccc1C1CN(Cc2c(C)nc3sccn23)Cc2ccccc2O1 (stereo not drawn),x,x,x,i,x,x
COc1ccc(-c2oc(NC(=O)CSc3nncn3C)c(C#N)c2-c2ccc(OC)cc2)cc1,1.58µM*,-4.4%,-7.5%,u,4.6%,-24.8%
CCn1c(-c2ccccc2F)nc2cc(NC(C)=O)cc(C(=O)NCc3ncc(C)[nH]3)c21,x,x,x,i,x,x
